Each structure is given as a SMILES string. Several values for one entry are separate records, joined by “and”; a condition that tells them apart may be missing. Equal values may be shown once. The whole screen tested about 350,000 compounds, of which about 700 (0.2%) were called active. What follows is part of a selection rich in actives, with near analogues and random picks from the rest. A call without a number means that no potency is given here. A number with no mark means an inactive call. Calls come from the whole dose curve; as a rule, active = well fitted inhibition curve with a large enough effect; inconclusive = small, poorly fitted or top-dose-only effect; inactive = flat fitted curve, though single readings scatter. Bridge positions count the residues as written; N and C are the ends. Peptide text beside a SMILES is read from it.
Potency is the fitted concentration of half-maximal effect.

RecQ-like DNA helicase BLM (Homo sapiens), sequence (P54132 whole entry, looked up): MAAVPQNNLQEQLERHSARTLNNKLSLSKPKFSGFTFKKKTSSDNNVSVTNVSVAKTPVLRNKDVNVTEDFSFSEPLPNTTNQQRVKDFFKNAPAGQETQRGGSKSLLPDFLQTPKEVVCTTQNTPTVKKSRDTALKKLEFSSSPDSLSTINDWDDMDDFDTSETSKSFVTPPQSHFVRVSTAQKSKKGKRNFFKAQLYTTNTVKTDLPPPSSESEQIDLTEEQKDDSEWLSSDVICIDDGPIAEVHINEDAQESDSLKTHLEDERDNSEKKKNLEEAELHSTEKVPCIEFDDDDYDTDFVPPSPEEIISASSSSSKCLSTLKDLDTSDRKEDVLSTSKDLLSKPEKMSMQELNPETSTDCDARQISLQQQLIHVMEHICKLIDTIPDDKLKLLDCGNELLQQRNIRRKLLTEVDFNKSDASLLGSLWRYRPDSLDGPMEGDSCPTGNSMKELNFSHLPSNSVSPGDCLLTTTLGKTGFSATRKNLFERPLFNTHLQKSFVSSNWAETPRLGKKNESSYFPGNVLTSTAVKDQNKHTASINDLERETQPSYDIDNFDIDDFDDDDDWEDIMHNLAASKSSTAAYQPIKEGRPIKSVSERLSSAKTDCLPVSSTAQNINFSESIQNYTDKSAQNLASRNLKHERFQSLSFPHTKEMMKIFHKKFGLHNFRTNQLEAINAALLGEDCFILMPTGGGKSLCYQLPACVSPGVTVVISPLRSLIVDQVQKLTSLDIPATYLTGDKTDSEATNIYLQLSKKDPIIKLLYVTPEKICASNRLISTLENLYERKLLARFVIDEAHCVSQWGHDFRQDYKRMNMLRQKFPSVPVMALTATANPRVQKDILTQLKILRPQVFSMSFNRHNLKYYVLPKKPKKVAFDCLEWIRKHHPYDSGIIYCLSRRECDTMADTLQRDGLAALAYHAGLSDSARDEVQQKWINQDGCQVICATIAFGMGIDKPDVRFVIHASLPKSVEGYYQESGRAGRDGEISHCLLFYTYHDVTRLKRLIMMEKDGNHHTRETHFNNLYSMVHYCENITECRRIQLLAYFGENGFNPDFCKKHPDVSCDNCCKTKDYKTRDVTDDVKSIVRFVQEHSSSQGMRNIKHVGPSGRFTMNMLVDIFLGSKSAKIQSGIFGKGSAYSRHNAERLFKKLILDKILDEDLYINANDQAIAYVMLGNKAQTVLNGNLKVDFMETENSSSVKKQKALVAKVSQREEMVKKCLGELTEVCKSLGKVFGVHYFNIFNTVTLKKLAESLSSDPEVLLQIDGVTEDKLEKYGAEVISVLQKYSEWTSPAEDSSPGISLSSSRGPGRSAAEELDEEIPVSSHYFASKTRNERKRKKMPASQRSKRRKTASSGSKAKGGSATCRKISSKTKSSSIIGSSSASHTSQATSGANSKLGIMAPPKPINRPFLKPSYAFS

The target of this assay is RecQ-like DNA helicase BLM (Homo sapiens) (UniProt P54132). The assay is described as follows: qHTS Assay for Inhibitors of Bloom's syndrome helicase (BLM). Note: nearly all actives have a fitted effect of over 35% in size. As to conditions: recombinant BLM DNA unwinding, fluorescence dequenching; series mostly up to 56.1 µM. From the text:
Survival of cells and the faithful propagation of the genome depend on elaborate mechanisms of detecting and repairing DNA damage. Treatment of advanced cancer relies on radiation therapy or chemotherapy, which kill cancer cells by causing extensive DNA damage. It is often found, that cancer cells develop resistance to therapy through enhanced activity of DNA repair functions; this has led to an increased interest in developing drugs that interfere with DNA repair, which could sensitize cancer cells to conventional therapy.
This validation qHTS assay pertains to human BLM, which is important in resolving abnormal DNA structures formed during replication or homologous recombination. Shutting down the expression of BLM leads to chromosomal instability and higher radiation sensitivity in cultured cells.
The validation assay was a fluorescence quenching based kinetic qHTS for BLM Helicase DNA unwinding. The activity was measured as ATP-dependent separation of a 20-bp DNA duplex extended by 30-nt single-stranded tails (forked duplex). The forked DNA substrate was tagged with rhodamine fluorophore (carboxytetramethyl rhodamine, TAMRA) and BHQ-2 (Black Hole Quencher 2) dark quencher. Strand separation results in an increase in the fluorescence of TAMRA (excitation 525 nm, emission 598 nm). This substrate construct operates in a red-shifted region where very few compound library members have been noted to fluoresce (PubChem AIDs 593 and 594). An additional feature of the assay is the inclusion of 2.5 ug/ml poly (dIdC), to reduce interference by compounds such as DNA intercalators, a major source of false inhibitors.
Ian Hickson, University of Oxford
Opher Gileadi, Structural Genomics Consortium, University of Oxford
Screening Center PI: Austin, C.P.
Screening Center: NIH Chemical Genomics Center [NCGC]
Three uL of reaction buffer (25 mM Tris-HCl (pH 8.0), 5 mM NaCl, 2 mM MgCl2, 1mM DTT, 0.01% Tween- 20, and 2.5 ug/ml poly(dI-dC), including enzyme (50 nM BLM), were dispensed into a 1536-well Greiner black assay plate via solenoid-valve based nanoliter dispensers. Compounds (23 nl each in columns 5-48) and control (23 nl each in column 2 as dose-response) were transferred via a Kalypsys pintool equipped with a 1536-pin array. The plates were incubated for 15 min at room temperature, and then 1 ul of substrates (200 nM DNA and 2 mM ATP, final concentrations) was added to start the reaction. The plate was transferred into a ViewLux high-throughput CCD imager where the reaction progress was measured in a discontinuous kinetic mode (two reads spaced 2 hours apart, with intermediate room temperature incubation of the covered assay plate) by using standard red-fluorescence optics (excitation filter 525 nm, emission filter 598 nm). Enzyme-free and vehicle (DMSO) controls were included for signal normalization.
(In general: Quantitative high-throughput screening tests each substance at several concentrations.)
Regarding `C/C(CCN1CCCCc2nc(C)c(C)cc21)=N\O[C@@H](C)c1cn([C@@H]2COC[C@@H]2O)nn1`, the activity change, negative = inhibition is 3.53% [at 12.4 µM].

In the case of `C[C@@H](O)[C@@H]1NC(=O)[C@H](CCCCN)NC(=O)[C@H](Cc2c[nH]c3ccccc23)NC(=O)[C@H](Cc2ccccc2)NC(=O)[C@H](Cc2ccccc2)NC(=O)[C@H](CC(N)=O)NC(=O)[C@H](CCCCN)NC(=O)[C@@H](NC(=O)[C@@H]2CCCN2)CSSC[C@@H](C(=O)N[C@@H](CCCCN)C(=O)O)NC(=O)[C@H](CO)NC(=O)[C@H](CO)NC(=O)[C@H](Cc2ccccc2)NC1=O` (H-PCKNFFWKTFSSCK-OH; disulfide 2-13), the Potency result was “inactive”.

For `Cc1ccc(CCNC(=O)C2CCN(c3nnc(-n4cccc4CNc4ccc(C)cc4)s3)CC2)cc1`, the Potency result was “inactive”.

`COc1ccc(C(=O)N2CCC3(CCCN(C(c4ccccc4)c4ccccc4)C3)CC2)cc1`: the Potency entry was “inactive”.

On to `O=S(O)S(=O)(=O)O`, for which the Potency entry was “inactive”.

Consider `COc1ccc(NS(=O)(=O)c2cc3c4c(c2)CC(=O)N4CCC3)cc1Cl`, for which the Potency entry is “inactive”.

For the compound `COC(C)C(C(=O)OCC1=CCN2CC[C@H](O)[C@@H]12)C(C)C` (some centres undefined), the Potency result is “inactive”.

Consider `CC1=C2[C@@H](O)[C@H]([C@@H](C)C(=O)NCCC(C)C)CC[C@@]2(C)C=CC1=O`, for which the Potency entry is “inactive”.

Take `CN=C1S/C(=C\c2ccc(Sc3ccc(Cl)cc3)o2)C(=O)N1C`: the Potency result is “inactive”.

On to `COC(=O)c1cc(NC(=O)c2sc3ccccc3c2Cl)cc(C(=O)OC)c1`, for which the Potency result is “inactive”.

Turning to `C=C1C(=CC=C2CCC[C@@]3(C)[C@@H]2CC[C@H]3[C@H](C)CCCC(C)C)C[C@@H](O)C[C@@H]1O`, the Potency result is “inactive”.

`COc1ccc(NC(=O)COc2ccc(C(=O)OCC(=O)N(C)C3CCS(=O)(=O)C3)cc2OC)cc1` (centres undefined): the Potency entry is “inactive”.

Consider `Cc1cccc(C)c1NC(=O)NC1=CCCN1C`, for which the Potency result was “inactive”.

For the compound `CC/C=C\C/C=C\C/C=C\C/C=C\C/C=C\C/C=C\CCC(=O)NC(C)C(=O)O` (centres undefined), the Potency entry is “inactive”.

For `CCOC(=O)c1ccc(-c2ccc(/C=C(\C#N)C(=O)Nc3ccc(OCC)cc3)o2)cc1`, the Potency entry was “inactive”.

`COC(=O)C(C(=O)OC)[C@@H](NC=O)c1ccccc1`: the Potency entry was “inactive”.

With `Clc1ccc(C(Cn2ccnc2)OCc2ccsc2Cl)c(Cl)c1` (centres undefined), the Potency entry was “inactive”.

With `COc1cccc([C@@H]2Oc3ccc(Br)cc3C(=O)[C@H]2OC(=O)NCCc2ccc(OC)c(OC)c2)c1`, the Potency entry was “inactive”.

For the compound `COC(=O)C1=C(C)N(Cc2ccccc2)C2=C3C(=O)N(c4ccccc4)C(=O)C3[C@@](O)(C(=O)OC)C(=O)N2C1c1ccccc1` (some centres undefined), the activity change, negative = inhibition is -3.25% [at 12.4 µM] and -3.97% [at 12.4 µM].

Turning to `COc1ccc2c(-c3ccccc3)cc(SCC(=O)N(C)C3CCS(=O)(=O)C3)nc2c1` (centres undefined), the Potency entry was “inactive”.

For the compound `CO[C@H]1COC(=O)[C@@H](OCc2ccccc2)/C=C\[C@H](C)[C@@H](OC)COC(=O)[C@H](OCc2ccccc2)/C=C\[C@@H]1C`, the activity change, negative = inhibition was 6.6% [at 12.4 µM].

Regarding `C[C@H]1CC[C@H](C(=O)O)N[C@@H]1c1ccc(C#Cc2ccccc2)cc1`, the activity change, negative = inhibition was 6.21% [at 12.4 µM].

With `CS(=O)(=O)c1ccc2nc(NC(=O)c3ccc(Cl)nc3)sc2c1`, the Potency is 17.8 µM (active).

On to `N#CCCn1c(=O)c(-c2cc(F)cc(F)c2)nc2cnc(Oc3ccccc3)nc21`, for which the Potency entry is “inactive”.

Take `CC(=O)OCC(=O)C1CCC2C3CCC4=CC(=O)CC[C@@]4(C)C3CC[C@]12C` (some centres undefined): the Potency result was “inactive”.

For the compound `COc1ccc(NC(=O)CSc2nc(N)c(-c3ccccc3)c(=O)[nH]2)cc1`, the Potency entry was “inactive”.

In the case of `COC(=O)[C@@H]1C[C@@]2(O)[C@H](O)[C@H](O)[C@H](O)C[C@H]2N1CC1CCCCC1`, the Potency entry was “inactive”.

Take `COc1ccc(-c2nc3c(c4c2C[C@H](c2ccccc2)OC4)CN(C(=O)C2CC2)CC3)c(C)c1`: the activity change, negative = inhibition was -3.76% [at 12.4 µM].

In the case of `CN(C)c1cccc(C(=O)Nc2nc3ccc(S(=O)(=O)NC(C)(C)C)cc3s2)c1`, the Potency result is “inactive”.

As for `O=C1/C(=C\c2ccccc2Cl)SC(=S)N1CCC(=O)N1CCCc2ccccc21`, the Potency entry is “inactive”.

`CCOC(=O)C1=NO[C@@]2(C=C(Br)C(=O)[C@H]3O[C@H]32)C1`: the Potency result is “inactive”.

With `C=CCN1c2ccccc2[C@]23C[C@@H](C(=O)OC)N(S(=O)(=O)c4ccc([N+](=O)[O-])cc4)C2=NC(C(=O)OC)=C(C(=O)OC)[C@H]13`, the activity change, negative = inhibition was -4.61% [at 12.4 µM].

`CCOC(=O)Cn1c(=O)sc2cccc(Cl)c21`: the Potency entry is “inactive”.

Regarding `CC1(C)OC2CO[C@]3(COS(N)(=O)=O)OC(C)(C)OC3C2O1` (some centres undefined), the Potency result is “inactive”.

As for `O=C(c1ccco1)N1CCC[C@@]2(CCN(c3ccccc3)C2)C1`, the Potency result is “inactive”.

Turning to `COc1ccc(-c2nc3c(c(SCC(=O)Nc4ccc(C(=O)O)cc4)n2)Cc2ccccc2O3)cc1`, the Potency was 7.08 µM (active).

With `Cc1noc(C)c1C(=O)NCCc1ccc(S(N)(=O)=O)cc1`, the Potency entry is “inactive”.

With `O=C(NCc1ccccn1)c1ccc2nc(-c3ccco3)c(-c3ccco3)nc2c1`, the Potency was 8.91 µM (active).

As for `COc1ccc(S(=O)(=O)NCC(c2ccc(N(C)C)cc2)N2CCc3ccccc32)cc1OC` (centres undefined), the Potency result is “inactive”.

In the case of `CS(=O)(=O)N1CCC2(CC1)CN(Cc1ccccc1)C2`, the Potency result was “inactive”.

Regarding `Cc1c(CC(=O)N2CCN(C(=O)C3COc4ccccc4O3)CC2)c(=O)oc2c(O)c(O)ccc12` (centres undefined), the Potency was 8.91 µM (active).

As for `CC(C)(C)c1ccc(OC2C=CC(C#Cc3ccccc3)OC2CO)cc1` (centres undefined), the activity change, negative = inhibition was -1.55% [at 12.4 µM].

As for `Nc1ncn(C2OC(CO)C(O)C2O)c(=O)n1` (centres undefined), the Potency result was “inactive”.

`CC(C)(O)CCC(O)[C@@](C)(O)C1CC[C@]2(O)C3=CC(=O)C4CC(O)C(O)C[C@]4(C)C3CC[C@]12C` (some centres undefined): the Potency entry was “inactive”.

For `NS(=O)(=O)c1ccc2nc(NC(=O)COc3ccccc3)sc2c1`, the Potency result was “inactive”.

For `COc1cc(OC)cc(-c2nnc(SCC(=O)Nc3ccc(C(=O)O)cc3)s2)c1`, the Potency result was “inactive”.

For the compound `CC1(C)C=CC(=O)[C@]2(C)C1CC(=O)[C@]1(C)C2CC[C@@]2(C)C(c3ccoc3)OC(=O)C3OC321` (some centres undefined), the Potency entry was “inactive”.

In the case of `COc1cccc(-c2cc(NCCc3c[nH]c4ccc(OC)cc34)ncn2)c1`, the Potency result is “inactive”.

Take `CC(=O)OCC1OC(C#Cc2ccccc2Cl)C=CC1OC(C)=O` (centres undefined): the activity change, negative = inhibition is 2.5% [at 12.4 µM].

For the origin of these results see PubChem BioAssay AID2528 (National Center for Advancing Translational Sciences (NCATS), 2010).
